From PubChem BioAssay
Compounds with a hit are over-represented: about 2% of the library has one in this group of screens.
A3A deaminase = APOBEC3A ssDNA deaminase inhibitors, primary screen, selectivity assay for APOBEC3G inhibitor project, biochemical, FAM/TAMRA oligo cleavage fluorescence. DNA dC->dU-editing enzyme APOBEC-3A (Homo sapiens), P31941. recombinant A3A, FAM/TAMRA ssDNA deamination fluorescence. inhibition, % at 20 µM. 0.41% of 330,000 active;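 active = at least 40% inhibition at 20 µM here, with at most 30% in a related deaminase screen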
Target sequence (P31941 whole entry, looked up): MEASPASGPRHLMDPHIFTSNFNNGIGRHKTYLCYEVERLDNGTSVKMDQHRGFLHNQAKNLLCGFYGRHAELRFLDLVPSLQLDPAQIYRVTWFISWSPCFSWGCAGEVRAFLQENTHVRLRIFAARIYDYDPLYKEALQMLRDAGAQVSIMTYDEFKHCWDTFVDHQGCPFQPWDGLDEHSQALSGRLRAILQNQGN
NALP1 yeast inh = NALP1 inflammasome inhibitors in reconstituted yeast, colorimetric, S. cerevisiae, triplicate retest; 0.61% of 280,000 active; inhibition, % at 10 µM; S. cerevisiae NALP1/ASC/caspase-1 growth, X-gal OD620, 72 h; in the data active = inhibition mostly above about 24%, no sharp cut-off; inactive = mostly below about 32%
Fh CTSL1 inh = Fasciola hepatica cathepsin L1 inhibitors, primary screen, counter-screen for PFM18AAP inhibitor project, biochemical, QFRET, fluorogenic peptide substrate; recombinant F. hepatica cathepsin L1, Z-Leu-Arg-MCA fluorescence; inhibition, % at 5.96 µM; 0.49% of 300,000 active; AID 1906, 2009;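 active = inhibition above the mean of all tested compounds plus 3 SD, set per screening campaign, cut at about 17% in these data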
APOBEC3G inh = APOBEC3G DNA deaminase inhibitors, primary screen, biochemical, fluorescence, single-stranded DNA substrate, uHTS. DNA dC->dU-editing enzyme APOBEC-3G (Homo sapiens), Q9HC16. recombinant A3G, ssDNA deamination FAM/TAMRA fluorescence. inhibition, % at 20 µM. 0.28% of 330,000 active;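 active = inhibition of at least 40% at 20 µM, with no more than 30% in the related APOBEC3A deaminase screen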
sPLA2-III inh = human group III sPLA2 inhibitors, primary screen, biochemical, QFRET, BODIPY PC-A2 liposome substrate. Group 3 secretory phospholipase A2 (Homo sapiens), Q9NZ20. QFRET BODIPY PC-A2 liposome hydrolysis, fluorescence. inhibition, % at 12.2 µM. 0.56% of 370,000 active. AID 743126, 2013;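 active = inhibition above mean plus 3 SD of compounds lying within the high and low control bounds, cut at about 19% in these data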
Target sequence (Q9NZ20 whole entry, looked up): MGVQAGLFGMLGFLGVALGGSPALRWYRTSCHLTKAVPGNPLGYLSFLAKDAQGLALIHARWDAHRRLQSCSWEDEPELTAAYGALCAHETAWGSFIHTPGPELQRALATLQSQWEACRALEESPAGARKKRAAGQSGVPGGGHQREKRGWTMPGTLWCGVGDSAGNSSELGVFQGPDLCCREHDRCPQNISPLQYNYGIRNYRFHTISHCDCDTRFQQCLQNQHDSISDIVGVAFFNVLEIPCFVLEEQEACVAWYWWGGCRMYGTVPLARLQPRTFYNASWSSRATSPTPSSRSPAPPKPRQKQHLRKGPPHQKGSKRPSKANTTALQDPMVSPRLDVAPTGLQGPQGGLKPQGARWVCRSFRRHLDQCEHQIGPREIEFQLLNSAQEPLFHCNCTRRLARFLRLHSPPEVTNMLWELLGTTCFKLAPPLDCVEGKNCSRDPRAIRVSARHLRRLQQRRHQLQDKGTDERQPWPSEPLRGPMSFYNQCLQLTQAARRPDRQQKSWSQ
APOBEC3A confirm = APOBEC3A deaminase inhibitors, retest, confirmation, selectivity assay for APOBEC3G inhibitor project, biochemical, single concentration, fluorescence readout. recombinant A3A, ssDNA deaminase UDG fluorescence assay. shares compounds with A3A deaminase. AID 493151, 2011. inhibition, % at 20 µM. 63% of 1,400 active;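 active = inhibition reaching a set limit, 80% of the first screen's cutoff, at 20 µM in any replicate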
UDG ctr A3A = E. coli UDG inhibitors, confirmation, counter-screen for APOBEC3A inhibitor project, biochemical, single concentration, fluorescence, FAM/TAMRA oligo; AID 504714, 2011; 1,000 tested, under 10 active; shares compounds with A3A deaminase; inhibition, % at 20 µM; UDG counterscreen, FAM/TAMRA uracil oligo fluorescence; call rule not given here
Of the large screens only hits and unclear results are named; the others gave an inactive call (follow-up assays come after a bar, where shown).

O=C(O)c1ccc2c(=O)[nH]c(CN3CCOCC3)nc2c1	none
C[n+]1ccccc1/C=C1\Sc2ccccc2N1CCO	A3A deaminase 98 | APOBEC3A confirm 92 | UDG ctr A3A inactive
O=C(OCC#CCSc1nnc(-c2ccc(F)cc2)o1)c1ccc(F)cc1	none (no result: A3A deaminase, NALP1 yeast inh, Fh CTSL1 inh, APOBEC3G inh)
COCCCNC(=O)C[C@H]1C[C@@]2(C(=O)OC)C(=C[C@H](COCc3ccccc3)O[C@@H]2C)N(Cc2ccc(Cl)cc2Cl)C1=O	none (no result: A3A deaminase, NALP1 yeast inh, Fh CTSL1 inh, APOBEC3G inh)
CCc1ccccc1NC(=O)N1CCCC(CCC(=O)N(C)CCc2ccccn2)C1 (stereo not given)	none
CCOC(=O)C1=C(C)N=C2SCCC(=O)N2C1c1cc(Br)ccc1OC (stereo not given)	A3A deaminase 40 (no result: NALP1 yeast inh) | APOBEC3A confirm inactive | UDG ctr A3A inactive
CCN1C(=NCC2CC2)N[C@@H](c2cccc(C(F)(F)F)c2)C(C(=O)OC)=C1C	A3A deaminase 55.6 (no result: sPLA2-III inh) | APOBEC3A confirm 67.3 | UDG ctr A3A inactive
CC(Oc1ccc(F)cc1)C(=O)Nc1cc(S(=O)(=O)N2CCCCC2)ccc1N1CCOCC1 (stereo not given)	A3A deaminase 42.2 (no result: NALP1 yeast inh) | APOBEC3A confirm inactive
CC[N+](CC)(CC)CCOc1cccc(OCC[N+](CC)(CC)CC)c1OCC[N+](CC)(CC)CC	A3A deaminase 75.3 (no result: NALP1 yeast inh, sPLA2-III inh) | APOBEC3A confirm 92.4 | UDG ctr A3A inactive
C=CCC1(CC=C)CCCN1C(=O)c1cc(COc2cncc(Cl)c2)on1	A3A deaminase 53 | APOBEC3A confirm inactive | UDG ctr A3A inactive
CC[N+](CC)(CC)CCOc1ccc(/C=C/c2ccccc2)cc1	A3A deaminase 49.5 (no result: NALP1 yeast inh) | APOBEC3A confirm 76.2 | UDG ctr A3A inactive
Cc1ccc(Nc2c(-c3ccccn3)nc3ccc(C)cn23)cc1	Fh CTSL1 inh 19
CCc1n(CC(O)COCc2ccccc2)c2ccccc2[n+]1C (stereo not given)	A3A deaminase 58.5 | APOBEC3A confirm 78.5 | UDG ctr A3A inactive
CC(=O)OCC(=O)C1CCC2C3CC=C4CC(O)CCC4(C)C3CCC12C (stereo not given)	none (no result: NALP1 yeast inh)
COC(=O)[C@@]12C[C@@H](CC(=O)NCC34CC5CC(CC(C5)C3)C4)C(=O)N(Cc3ccccc3)C1=CCC(C)(C)C2	none (no result: A3A deaminase, NALP1 yeast inh, Fh CTSL1 inh, APOBEC3G inh)
COc1cc(C(=O)N=c2sccn2C)c([N+](=O)[O-])cc1OC	A3A deaminase 53.4 (no result: Fh CTSL1 inh) | APOBEC3A confirm inactive
Cc1ccc(/C=N/Nc2cc(C)nc(NCc3ccccc3)n2)cc1	none
CC(C)(C)N(Cc1cn(Cc2ccccc2)nn1)S(=O)(=O)c1ccc(N2CCCC2)cc1Br	none (no result: A3A deaminase, NALP1 yeast inh, Fh CTSL1 inh, APOBEC3G inh)
Cc1ccc2c(c1)S/C(=C\c1cccc[n+]1C)N2CCO	A3A deaminase 58 | APOBEC3A confirm 89 | UDG ctr A3A inactive
C=CCN1C(=O)[C@@H](CC(=O)N2CCCCC2)[C@]2(C(=O)OCC)CCCCC/C=C/12	none (no result: A3A deaminase, NALP1 yeast inh, Fh CTSL1 inh, APOBEC3G inh)
CCOc1ccc(-n2c(SCC(=O)Nc3ccccc3-c3ccccc3)nnc2-c2ccncc2)cc1	none (no result: A3A deaminase, NALP1 yeast inh, Fh CTSL1 inh, APOBEC3G inh)
CCN(CC)C(=O)Cn1cc(SCC(=O)NC)c2ccccc21	A3A deaminase 83 | APOBEC3A confirm inactive
COc1ccc(C(=O)C[N+]2(C)CCOCC2)cc1	A3A deaminase 64 | APOBEC3A confirm 67 | UDG ctr A3A inactive
c1ccc(Sc2ccncc2)cc1	none (no result: A3A deaminase, NALP1 yeast inh, Fh CTSL1 inh, APOBEC3G inh)
Cc1ccc(S(=O)(=O)N(C)C)cc1NC(=O)CSc1nnc(C2CC2)n1C1CC1	none (no result: NALP1 yeast inh, Fh CTSL1 inh)
Cc1cccc(-c2nnc(SCC(=O)Nc3cccc4ccccc34)n2Cc2ccco2)c1	none (no result: A3A deaminase, NALP1 yeast inh, Fh CTSL1 inh, APOBEC3G inh)
CS(=O)(=O)c1ccc(C(=O)OCC#CCSc2nnc(-c3cccc4ccccc34)o2)cc1	none (no result: A3A deaminase, NALP1 yeast inh, Fh CTSL1 inh, APOBEC3G inh)
Cc1cccc(NC(=O)CSc2ccc(C(N)=O)cc2[N+](=O)[O-])c1C	A3A deaminase 44 | APOBEC3A confirm inactive
CCn1c(SCc2ccc(Cl)c(Cl)c2)nnc1C(C)NC(=O)c1ccc(OC)cc1 (stereo not given)	none
CN1CCCN(S(=O)(=O)c2ccc3c(c2)CCC(=O)N3)CC1	none (no result: A3A deaminase, NALP1 yeast inh, Fh CTSL1 inh, APOBEC3G inh)
O=c1c2ccc(F)cc2nc2sc(Nc3ccc4c(c3)CCC4)nn12	none (no result: A3A deaminase, NALP1 yeast inh, Fh CTSL1 inh, APOBEC3G inh)
O=C1CCC[C@H]2Cc3nc4cccc(Cl)c4cc3C[C@]23CCCN13	none (no result: A3A deaminase, NALP1 yeast inh, Fh CTSL1 inh, APOBEC3G inh)
Cc1ccc(-n2c(SCC(=O)Nc3ccc4c(c3)OCCO4)nnc2-c2cnccn2)cc1	none (no result: A3A deaminase, NALP1 yeast inh, Fh CTSL1 inh, APOBEC3G inh)
O=C(Nc1ccc(Cl)cc1)OC(CN1CCCCC1)C(F)(F)F (stereo not given)	NALP1 yeast inh 25.0
C[n+]1cnn2c1SCC1(COC1)C2	A3A deaminase 45.4 | APOBEC3A confirm 85.0 | UDG ctr A3A inactive
O=C(c1cc(-c2ccccn2)nc2c(Cl)cccc12)N1CCN(C(=O)C2CCCO2)CC1 (stereo not given)	NALP1 yeast inh 38
O=C(O)c1cc(-c2ccc(/C=C3\NC(=O)N(c4ccccc4)C3=O)o2)ccc1Cl	A3A deaminase 58.4, NALP1 yeast inh 30.1 | APOBEC3A confirm 35.2 | UDG ctr A3A inactive
COc1ccc2oc(C(=O)OCC(=O)Nc3cccc(S(=O)(=O)N4CCOCC4)c3)c(C)c2c1	A3A deaminase 43.5 (no result: NALP1 yeast inh) | APOBEC3A confirm inactive | UDG ctr A3A inactive
Cc1cc(NC(=O)c2ccc(NS(=O)(=O)c3ccc(F)cc3)cc2)no1	none (no result: A3A deaminase, NALP1 yeast inh, Fh CTSL1 inh, APOBEC3G inh)
Cc1cccc(N2C(=O)CC(Sc3nccc(C)n3)C2=O)c1 (stereo not given)	none
C=CCN1/C(=C2/SC(=S)N(C)C2=O)Sc2ccccc21	A3A deaminase 95.7 (no result: sPLA2-III inh) | APOBEC3A confirm 64.2
CCOC(=O)c1cc(-c2ccc(Cl)s2)[nH]n1	NALP1 yeast inh 43.8
CCN1C(=NCCOC)N[C@@H](c2cccc(C(F)(F)F)c2)C(C(=O)OC)=C1C	A3A deaminase 44.9 (no result: NALP1 yeast inh, Fh CTSL1 inh) | APOBEC3A confirm 80.4 | UDG ctr A3A inactive
O=c1[nH]c(Nc2ccccn2)cc2ccccc12	none (no result: NALP1 yeast inh)
Cc1ccccc1-c1noc(-c2ccccc2C(=O)NCc2ccco2)n1	NALP1 yeast inh 39
CCCNc1c(F)c(F)c2c(C)c3ccccc3nc2c1F	A3A deaminase 42 | APOBEC3A confirm inactive | UDG ctr A3A inactive
COC(=O)[C@]12C[C@H](CC(=O)NCc3ccc(C)o3)C(=O)N(CCc3ccc(OC)c(OC)c3)C1=C[C@H](COCc1ccccc1)O[C@@H]2C	none (no result: A3A deaminase, NALP1 yeast inh, Fh CTSL1 inh, APOBEC3G inh)
Cc1ccccc1C(=O)NC1CCCCN(Cc2cccc(Cl)c2)C1=O (stereo not given)	none (no result: A3A deaminase, NALP1 yeast inh, Fh CTSL1 inh, APOBEC3G inh)
O=C(CSc1nnc(-c2cccnc2)n1-c1ccccc1)Nc1cccc2ccccc12	none (no result: A3A deaminase, NALP1 yeast inh, Fh CTSL1 inh, APOBEC3G inh)
Cc1c(NC(=O)C2CCCN(S(=O)(=O)c3ccccc3[N+](=O)[O-])C2)c(=O)n(-c2ccccc2)n1C (stereo not given)	none (no result: A3A deaminase, NALP1 yeast inh, Fh CTSL1 inh, APOBEC3G inh)
CCc1cc2c(SCC(=O)c3ccccc3)ncnc2s1	Fh CTSL1 inh 19
O=C(c1ccc(F)cc1F)N1CCC(Oc2cccnc2)CC1	none (no result: A3A deaminase, NALP1 yeast inh, Fh CTSL1 inh, APOBEC3G inh)
Cc1cc(N/N=C/c2ccc(O)cc2)nc(NS(=O)(=O)c2ccccc2)n1	A3A deaminase 48.7 | APOBEC3A confirm 39.0 | UDG ctr A3A inactive
Cc1cccc(C(=O)Nc2cccc(NC(=O)c3ccccc3)c2)c1	none
